Source: PubChem BioAssay AID445 (National Center for Advancing Translational Sciences (NCATS), 2006)
Out of some 110,000 compounds screened, about 40 (0.04%) were called active. Inconclusive results (about 22%) are left out. Calls come from the whole dose curve; as a rule, active = well fitted curve in the direction sought with a large enough effect in the signal ratio (not every such curve was filed as active); inconclusive = small, poorly fitted or top-dose-only effect, or a change in a side signal; inactive = flat fitted curve, though single readings scatter; the % refers to the signal ratio. The entries come from a sample that favours actives as a whole.

Test: IkB Signaling;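 note: 0% = basal untreated cells and 100% = reference inhibitor full response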
Conditions: ABC-DLBCL IkBa-CBG/CBR dual luciferase ratio, 4 h; series mostly up to 57.1 µM; IkBa stabilization activation: at the top concentration
Source text: NIH Molecular Libraries Screening Centers Network [MLSCN]
NIH Chemical Genomics Center [NCGC]
Nuclear factor kappa-B (NF-kappa-B) plays an important role in normal B cell development and survival. Diffuse large B cell lymphoma (DLBCL) is the most commonly observed type of non-Hodgkin's lymphoma. Gene expression analysis has identified an activated B cell-like subtype of DLBCL (ABC-DLBCL) which expresses known NF-kappa-B target genes. […] However, targets upstream of IKK have been largely unexplored and so nodes upstream of IKK in the NF-kappa-B pathway remain untested due to the lack of chemical probes.
A cell-sensor assay for I-kappa-B-alpha stabilization was developed with NIH investigator Dr. R. Eric Davis in Dr. Louis M. Staudt's laboratory. The assay uses green (CBG68) and red (CBR) emitting beetle luciferases [Chroma-Glo(TM) developed by Promega Corp.] where the green luciferase is fused to I-kappa-B-alpha and the red luciferase is present in its native state. Both luciferase genes are stably present in the OCI-Ly3 human ABC DLBCL cell line, but their expression is under the control of tetracycline-inducible promoters. Following the addition of doxycycline to induce expression of the luciferases, the green luminescence in control cultures rises only slowly because the CBG fusion partner I-kappa-B-alpha is targeted by IKK activity for rapid degradation. In contrast, green luminescence rises rapidly in the presence of proteasome inhibitors or IKK inhibitors. The rise in red luminescence of CBR is not affected by proteasome or IKK inhibitors, and serves as normalization for cell number and nonspecific effects. Compounds were screened as a concentration-titration series that ranged from 57 uM to 0.7 nM.
NCGC Assay Protocol Summary:
Cells were seeded in 1536-well plates at 5000 cells/3ul in IMDM medium containing 0.5% FBS, w/o phenol red, L-glutamine, 25 mM HEPES, 3 mg/ml sodium bicarbonate. After centrifugation for 1 min. at 1000 rpm, 23 nl of compounds or DMSO were delivered to each well using a pin tool. Then 1ul 80ng/ml doxycycline was dispensed into white solid 1536-well plates and the plates were incubated at 37C/5% C02 in a cell incubator for 4 hrs. Then 4 ul Chroma-Glo luminescent substrate mix (Promega) was added to each well. The plate was incubated at R.T. for 10-15 min. The plates were measured on a ViewLux plate reader for green luminescence (540/20 nm filter) and red luminescence (618/8 nm filter). The green and red luminescent signals were corrected for red and green luminescence filter overlap using previously determined filter calibration constants (determined using the procedure outlined in the Promega Technical Manual). The %Activity was determined from the ratio of corrected green/red luminescent values. Green luminescent and ratio %Activity was determined by normalizing to the difference in signal between basal cells (0% Activity) and cells incubated with 10 uM of the proteasome inhibitor MG-132 (100% Activity). Red luminescent %Activity was normalized to the difference between red luminesence in basal cells (0%Activity) and zero luminescence (-100% Activity).
Concentration-response curves were fitted to the signals arising from the green luminescence (I-kappa-B-alpha-luciferase fusion; IkB-luc) and the red luminescence (unfused luciferase; luc) as well as the calculated ratio. The concentration-effect curves were then classified based on curve quality (r2), response magnitude and degree of measured activity. Compounds were then categorized based on their concentration-response curves for all three datasets (Ikb-luc, luc and ratio).
Keywords: IKK, I-kappa-B, IkB, IkBa, cytotoxicity, luminescence, MLSMR, MLSCN, NIH Roadmap, qHTS, NCGC

Q: For `COCCNC(=O)c1cc(-c2cccc(Cl)c2)on1`, which “IkBa stabilization activation” value is on record?
A: Its value is 68.5% (inactive).

Q: Which “IkBa stabilization activation” value does the source give for `CCOc1ccc(N2CC(C)Cn3c2nc2c3c(=O)n(Cc3c(F)cccc3Cl)c(=O)n2C)cc1` (configuration not stated) here?
A: The value was -0.396% (inactive).

Q: For `CCc1nc2onc(C)c2c(=O)n1CC(=O)O`, which “IkBa stabilization activation” value is on record?
A: Its value is 2.07% (inactive).

Q: With `Cc1cc(C)cc(OCC(=O)Nc2c(C(=O)c3ccccc3)oc3ccccc23)c1` as the compound, how does the “IkBa stabilization activation” value read?
A: The value was -1.32% (inactive).

Q: With `Cc1ccc(C)c(NC(=O)C2CCCN(S(=O)(=O)c3cn(C)cn3)C2)c1` (configuration not stated) as the compound, how does the “IkBa stabilization activation” value read?
A: The value was 1.43% (inactive).

Q: Which “IkBa stabilization activation” value does the source give for `CCOC(=O)c1c(C)[nH]c(C)c1S(=O)(=O)NCC(=O)NCc1cccc(C)c1` here?
A: Its value is 0.835% (inactive).

Q: Which “IkBa stabilization activation” value does the source give for `Cc1cccc(Cc2c(C)nc3nc(SCc4ccccc4Cl)nn3c2C)c1` here?
A: Its value is 2.23% (inactive).

Q: With `CCC1=Nc2cc(C(=O)NCCCOC(C)C)ccc2Sc2ccc(C)cc21` as the compound, how does the “IkBa stabilization activation” value read?
A: The value was -2.32% (inactive).

Q: Which “IkBa stabilization activation” value does the source give for `Cc1ccc(CNS(=O)(=O)c2ccc(-c3cc(C(F)(F)F)on3)s2)cc1` here?
A: The value was -4.13% (inactive).

Q: With `Cc1ccc2ncc(C(=O)Nc3ccc(OC(F)(F)F)cc3)c(=O)n2c1` as the compound, how does the “IkBa stabilization activation” value read?
A: The value was -2.93% (inactive).

Q: With `CCc1cc2c(cc3c(=O)n(CC(=O)N4CCN(c5cc(Cl)ccc5C)CC4)ncn32)s1` as the compound, how does the “IkBa stabilization activation” value read?
A: The value was -1.17% (inactive).

Q: For `CCCNC(=O)c1ccc2c(c1)ncn2-c1ccc(C)cc1C`, which “IkBa stabilization activation” value is on record?
A: The value was -5.53% (inactive).

Q: Which “IkBa stabilization activation” value does the source give for `COc1ccc(NC(=O)C2CCN(c3ccc(Sc4ccc(C)cc4)nn3)CC2)c(OC)c1` here?
A: The value was 0.374% (inactive).

Q: With `CCOC(=O)c1cccc(NC(=O)Cn2cnc3nc4c(cc3c2=O)CCCC4)c1` as the compound, how does the “IkBa stabilization activation” value read?
A: Its value is 4.01% (inactive).

Q: With `Cc1cccc(Cn2c(=O)n(CCC(=O)NCCc3ccc(Cl)cc3)c(=O)c3sccc32)c1` as the compound, how does the “IkBa stabilization activation” value read?
A: The value was 0.608% (inactive).

Q: Which “IkBa stabilization activation” value does the source give for `Cc1ccc(N(C)C(=O)C2CCN(S(=O)(=O)c3ccc4c(c3)CCCN4C(=O)C3CCC3)CC2)cc1` here?
A: The value was 2.75% (inactive).

Q: Which “IkBa stabilization activation” value does the source give for `O=C(CCc1nc(CN2CCN(S(=O)(=O)c3ccc(Cl)cc3)CC2)no1)N1CCCCC1` here?
A: The value was 1.11% (inactive).

Q: For `Cc1ccc(-c2nn(CCC(=O)Nc3ccc(OC(F)(F)F)cc3)c(=O)c3ccccc23)cc1`, which “IkBa stabilization activation” value is on record?
A: Its value is -1.64% (inactive).

Q: With `CCOC(=O)c1c(C)[nH]c(C)c1S(=O)(=O)N(C)CC(=O)N1CCN(c2ccccc2)CC1` as the compound, how does the “IkBa stabilization activation” value read?
A: The value was 0.594% (inactive).

Q: Which “IkBa stabilization activation” value does the source give for `Cc1cc(C)cc(NC(=O)c2cnc3sc(N4CCCC4)nn3c2=O)c1` here?
A: Its value is -3.48% (inactive).

Q: Which “IkBa stabilization activation” value does the source give for `CCS(=O)(=O)c1nc(S(=O)(=O)c2ccc(C)cc2)c(NCc2ccc(Cl)cc2)s1` here?
A: The value was 0.738% (inactive).

Q: With `CCc1ccccc1NC(=O)c1ccc2nc(CCc3ccccc3)oc2c1` as the compound, how does the “IkBa stabilization activation” value read?
A: Its value is 3.24% (inactive).

Q: For `CC1CCN(S(=O)(=O)c2ccc3c(c2)N(CC(=O)NCc2ccccc2Cl)C(=O)CO3)CC1`, which “IkBa stabilization activation” value is on record?
A: Its value is 2.09% (inactive).

Q: For `CCN1CCN(c2ncc3c(n2)CC(c2ccccc2O)CC3=O)CC1` (configuration not stated), which “IkBa stabilization activation” value is on record?
A: The value was 0.899% (inactive).

Q: With `Cc1cccc(CSc2ccc(-c3cccs3)nn2)c1` as the compound, how does the “IkBa stabilization activation” value read?
A: The value was -2.49% (inactive).

Q: Which “IkBa stabilization activation” value does the source give for `Fc1ccc(-n2ncc3c(Nc4ccc(Oc5ccccc5)cc4)ncnc32)cc1` here?
A: The value was -0.511% (inactive).

Q: Which “IkBa stabilization activation” value does the source give for `COCCCNC(=O)c1c(NC(=O)c2cc(=O)c3cc(C)c(C)cc3o2)sc2c1CCCC2` here?
A: The value was -1.3% (inactive).
